Screening results: PubChem, several laboratories
rCAG RNA binder: binds r(CAG) RNA repeats; r(CAG) RNA repeat, TO-PRO-1 dye displacement fluorescence; inhibition, % at 3 µM; hit rate 1.3% among 370,000; AID 651821;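 active = inhibition above the plate cutoff, the mean of all test compounds on that plate plus 3 SD, cut at about 35% in these data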;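 note: higher means more dye released from RNA so lower well fluorescence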
NadD inh: NadD (S. aureus) enzyme inhibition; inhibition, % at 20 µM; hit rate 0.78% among 360,000; purified NadD enzyme, colorimetric absorbance read-out; AID 602399; in the data active = inhibition above about 26%
FAS TE block: blocks the thioesterase domain of human fatty acid synthase; P49327; recombinant FAS-TE, OMFH fluorogenic substrate, fluorescence endpoint; inhibition, % at 15 µM; hit rate 0.67% among 360,000;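 active = compounds whose normalised, plate-corrected inhibition of enzyme fluorescence in the single-dose primary screen is 50% or more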
NR3A LBD binder: NR3A (human) ligand-binding domain modulation; NR3A LBD differential scanning fluorimetry, Tm shift; 0% = protein alone, 100% = glycine-bound protein; Tm shift relative to glycine control, % at 25 µM; hit rate 2.5% among 340,000; AID 1259313;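 active = melting temperature shift of at least 10% of the positive control shift, at one fixed dose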
NadD inh conf: NadD (S. aureus) inhibition, single concentration confirmation. inhibition, % at 20 µM. purified S. aureus NadD, colorimetric enzyme assay. shares compounds with NadD inh. hit rate 13% among 2,000; in the data active = inhibition mostly above about 42%, no sharp cut-off; inactive = mostly below about 42%
Hits are given with their value; . = inactive; / = not tested or not shown. This is a sample that favours compounds with a hit; in the whole collection about 4.3% have one here.

SMILES | rCAG RNA binder | NadD inh | FAS TE block | NR3A LBD binder | NadD inh conf
O=C1NC[C@H](Cc2ccccc2)N(C[C@@H]2CCCN2C[C@H](Cc2ccc(O)cc2)N2C[C@H](Cc3ccc(O)cc3)N(CC3CCCCC3)C(=O)C2=O)C1=O | . | 32.5 | . | / | .
CCOC(=O)N1CCN(Cc2cc(=O)oc3ccc4ccccc4c23)CC1 | . | . | . | . | /
Cc1nnc(NC(=O)c2ccc(C)c(S(=O)(=O)N3CCOCC3)c2)s1 | . | . | . | . | /
COC(=O)c1cc2c(c3c4cc(OC)ccc4n(S(=O)(=O)c4cccc(C)c4)c13)C(=O)N(Cc1ccccc1OC)C2 | . | / | / | / | /
O=C(COC(=O)c1ccccc1)NCc1ccco1 | . | . | . | . | /
Cc1cc(-n2c(SCC(=O)Nc3ccc(Br)cc3)nc3n[nH]c(C)c3c2=N)ccc1Cl | . | 31.8 | . | 19.8 | .
Cc1nc(Nc2ccccc2Cl)sc1C(=O)Nc1ccccc1 | . | . | . | . | /
CN1C(=O)C[C@@](C#N)(C(=O)N2CCOCC2)[C@H]1c1ccccc1 | . | / | / | / | /
Cc1occc1-c1nnc(SCC(=O)Nc2ccc3ncccc3c2)n1-c1ccccc1 | . | / | / | / | /
CC(C)n1cc(/C=N\NC(=O)c2cc3c(ccc4ccccc43)o2)c2ccccc21 | . | 33 | . | . | .
O=C(Nc1ccc2c(c1)OCCO2)c1c(Cl)cccc1Cl | . | . | . | / | /
CCOc1ccc(S(=O)(=O)Nc2nc3ccccc3nc2-n2ccc(=NC(=O)c3cccs3)cc2)cc1 | . | 26 | . | . | .
COc1cc2c(cc1OC)C1(Nc3c-2c(Cc2ccccc2)nn3-c2ccccc2)C(=O)Nc2ccccc21 (configuration not stated) | . | 44.7 | . | . | .
COc1ccc(/C=N/N=C2/NC(=O)C(CC(=O)O)S2)cc1OCc1ccc(Cl)cc1Cl (configuration not stated) | . | 36 | . | . | .
Oc1ccc(C[C@H]2CNC(=S)N2C[C@H]2CCCN2C[C@H](Cc2ccccc2)N2C[C@H](Cc3ccccc3)N(CC3CCCCC3)C2=S)cc1 | . | 38.6 | . | / | .
COc1ccc(NC(=S)Nc2ccc(OC(F)F)cc2)cn1 | . | . | . | . | /
Cc1ccc(NC(=O)/C=C/c2ccc([N+](=O)[O-])s2)cc1 | . | . | . | . | /
CCN(CC)C(=O)c1ccc(C(CCOC(=O)Oc2ccccc2)c2ccc(OC)cc2)cc1 (configuration not stated) | . | / | / | / | /
CCN(CC)CCN(Cc1cc2cc(C)cc(C)c2[nH]c1=O)C(=S)NCc1ccco1 | . | . | . | . | /
Cc1cnc(C=NNC(N)=S)c2cccc(N)c12 | . | 61.1 | . | . | .
COc1cc2c(cc1NC(=O)C(C)OC(=O)c1ccc(S(=O)(=O)Nc3ccccc3Cl)cc1)oc1ccccc12 (configuration not stated) | . | 31.9 | . | 10.2 | .
COCC(=O)N1CCN(C(=O)C(=O)c2cccc(C(F)(F)F)c2)CC1 | . | / | / | / | /
COc1cc2c(cc1NC(=O)CN1CCN(S(=O)(=O)c3ccc(C)cc3)CC1)oc1ccccc12 | . | 32.8 | . | . | .
Cc1ccc(NC(=O)c2cc(-c3ccco3)nc3ccccc23)cc1S(=O)(=O)N1CCOCC1 | . | 63.3 | . | . | 60.3
COC(=O)[C@]12C[C@H](CC(=O)N3CCSCC3)C(=O)N(Cc3cccc4ccccc34)C1=C[C@H](C(C)C)O[C@@H]2C1CC1 | . | / | / | / | /
SMILES | rCAG RNA binder | NadD inh | FAS TE block | NR3A LBD binder | NadD inh conf
OC1CCN(c2c3c(nc4cc(-c5cccc(F)c5)nn24)CCCC3)CC1 | . | . | . | . | /
O=C1NC[C@H](Cc2ccc(O)cc2)N(C[C@@H]2CCCN2C[C@H](Cc2ccc(O)cc2)N2C[C@H](Cc3ccccc3)N(CC3CCCCC3)C(=O)C2=O)C1=O | . | 33 | . | / | .
COc1ccc(C(=O)CSc2nnc(-c3ccc(C(C)(C)C)cc3)n2C)cc1 | . | / | / | / | /
Oc1ccc(Br)cc1/C=N/n1c(-c2ccccc2)n[nH]c1=S | . | . | . | . | /
CCc1nnc(NC(=O)CSc2ncnc3scc(-c4ccc(C)cc4)c23)s1 | . | . | . | . | /
CN(C)c1cccc2c(S(=O)(=O)NCC3CCN(C(=O)C(=O)c4cc5ccccc5o4)CC3)cccc12 | . | / | / | / | /
Cc1ccc(C)c(NC(=O)C2CCCN2S(=O)(=O)c2cccc3cccnc23)c1 (configuration not stated) | . | / | / | / | /
N#Cc1cccc(C(=O)N2CCC(Oc3cccnc3)CC2)c1 | . | / | / | / | /
CCCCc1nc2ccccc2c(=O)n1NC(=O)c1c(O)c2c(n(CC(C)C)c1=O)CCCC2 | . | 33 | . | . | .
O=[N+]([O-])c1cccc(I)c1 | . | / | / | / | /
COc1ccc(/C=N/NC(=O)Cc2csc(Nc3cccc(C(F)(F)F)c3)n2)c(OC)c1 | . | 33.0 | . | . | .
COc1ncc(-c2ccc(N3C(c4ccsc4)=Cc4ccc(F)cc4C3CC(=O)c3ccco3)cc2)cn1 (configuration not stated) | . | 34.7 | . | / | .
CC(C)C[C@@H](CN1CCC[C@H]1CN1C(=O)C(=O)NC[C@@H]1Cc1ccccc1)N1C[C@H](Cc2ccc(O)cc2)N(CC2CCCCCC2)C(=O)C1=O | . | 40.5 | . | / | .
O=c1c2ccccc2nc(/C=C/c2c[nH]c3ccccc23)n1-c1ccc([N+](=O)[O-])cc1 | . | 40 | . | 26 | .
CCOC(=O)C1=C(C)c2ccccc2N(C(=O)OC)C1(C)C(=O)OCC (configuration not stated) | . | 43.7 | . | . | 69.0
CCc1ccc(C(=O)COC(=O)c2cccc(N3C(=O)c4c(C)nc5ccccc5c4C3=O)c2)cc1 | . | 36.3 | . | . | .
CCN1C(=O)/C(=C\c2cn(-c3ccccc3)nc2-c2cccnc2)SC1=S | . | . | . | . | /
CCN(CC)S(=O)(=O)c1ccc(C(=O)/C=C/c2ccc(-c3ccc([N+](=O)[O-])cc3)o2)cc1 | . | 51.7 | . | . | .
Cc1ccc(NC(=O)CCC(=O)N/N=C/c2cc([N+](=O)[O-])ccc2O)cc1 | . | . | . | . | /
O=C(Cc1cn2ccsc2n1)Nc1nc2c(s1)CN(Cc1ccccc1)CC2 | . | 35 | . | . | .
Cn1c(N)c(C(=O)COC(=O)c2cc(C3CC3)nc3ccccc23)c(=O)n(Cc2ccccc2)c1=O | . | 43 | . | 18 | .
Cc1[nH]ccc(=O)c1Oc1ncc(C(F)(F)F)cc1Cl | . | . | . | . | /
CSc1ccc(NC(=O)CSc2nc3[nH]c(=O)cc(O)c3s2)cc1 | 56 | 54 | . | 14 | .
O=C(Nc1ccc(C2=NCCN2)cc1)c1ccc(C(=O)Nc2ccc(C3=NCCN3)cc2)c([N+](=O)[O-])c1 | . | 50 | . | . | .
CC(C)C[C@@H](CN1CCCC1CN1C(=S)NC[C@@H]1Cc1ccc(O)cc1)N1C[C@H](Cc2ccc(O)cc2)N(CC2CCCCCC2)C1=S (some centres not stated) | . | 55.3 | . | 35.8 | .
